# For some of these results: Potency and affinity values are given separately. The source made the active and inactive calls.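 Rule for the calls, unless noted: active = primary screen inhibitor hit that blocks the TRPC4 channel at some tested dose, yielding a dose curve; inactive = the rest.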
# Experiments:
# [1] = test system: TRPC4 beta (transient receptor potential cation channel C4), mouse; assay: activators of mouse TRPC4 channel, confirmation, cell-based, Fluo4 calcium, HEK293 TRPC4beta/mu-opioid, duplicates, 10 µM (AID 2426;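 active = fluorescence ratio normalized to control raised more than 50% in primary screen plus both repeat runs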;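 for activation: percent rise of integrated ratio over buffer wells lacking compound which define 0%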); conditions: Fluo4 calcium fluorescence, at 10 µM; hits give high values
# [2] = test system: transient receptor potential cation channel C4 beta (TRPC4), mouse; assay: activators of mouse TRPC4 channel, confirmation, cell-based, second round, Fluo4, HEK293 TRPC4beta/mu-opioid, 1 µM (AID 2461;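 active = primary screen active and over 50% activation in each of two duplicate runs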); conditions: Fluo4 calcium fluorescence, at 1 µM; hits give high values
# [3] = test system: TRPC4 (transient receptor potential cation channel C4 beta), mouse; assay: positive allosteric modulators of mouse TRPC4, confirmation, cell-based, second round, Fluo-4, HEK293 TRPC4beta/mu-opioid, 1 µM (AID 2554;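 active = primary screen hit whose fluorescence ratio, in both repeats, exceeds the weak agonist control mean by 3 SD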); conditions: DAMGO EC20, Fluo-4 calcium flux, at 1 µM; hits give high values
# [4] = test system: TRPC4 beta (transient receptor potential cation channel C4), mouse; assay: positive allosteric modulators of mouse TRPC4, confirmation, cell-based, Fluo-4, HEK293 TRPC4beta/mu-opioid (AID 2555;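 active = primary screen hit whose calcium fluorescence ratio, in both repeats, exceeds the weak agonist control mean by 3 SD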); conditions: DAMGO EC20, Fluo-4 calcium flux, at 10 µM; hits give high values
# [5] = biological target: Short transient receptor potential channel 4 (Mus musculus) (UniProt Q9QUQ5); assay: inhibitors of mouse TRPC4 channel, confirmation, cell-based, Fluo4, HEK293 TRPC4beta/mu-opioid (AID 2636;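 active = calcium signal cut by more than 3 SD below the full-agonist control yet still positive, in both repeats and the earlier primary screen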); conditions: DAMGO, Fluo4 calcium flux, at 10 µM; hits give high values
# Chain of Short transient receptor potential channel 4 (Mus musculus) (Q9QUQ5 whole entry, looked up): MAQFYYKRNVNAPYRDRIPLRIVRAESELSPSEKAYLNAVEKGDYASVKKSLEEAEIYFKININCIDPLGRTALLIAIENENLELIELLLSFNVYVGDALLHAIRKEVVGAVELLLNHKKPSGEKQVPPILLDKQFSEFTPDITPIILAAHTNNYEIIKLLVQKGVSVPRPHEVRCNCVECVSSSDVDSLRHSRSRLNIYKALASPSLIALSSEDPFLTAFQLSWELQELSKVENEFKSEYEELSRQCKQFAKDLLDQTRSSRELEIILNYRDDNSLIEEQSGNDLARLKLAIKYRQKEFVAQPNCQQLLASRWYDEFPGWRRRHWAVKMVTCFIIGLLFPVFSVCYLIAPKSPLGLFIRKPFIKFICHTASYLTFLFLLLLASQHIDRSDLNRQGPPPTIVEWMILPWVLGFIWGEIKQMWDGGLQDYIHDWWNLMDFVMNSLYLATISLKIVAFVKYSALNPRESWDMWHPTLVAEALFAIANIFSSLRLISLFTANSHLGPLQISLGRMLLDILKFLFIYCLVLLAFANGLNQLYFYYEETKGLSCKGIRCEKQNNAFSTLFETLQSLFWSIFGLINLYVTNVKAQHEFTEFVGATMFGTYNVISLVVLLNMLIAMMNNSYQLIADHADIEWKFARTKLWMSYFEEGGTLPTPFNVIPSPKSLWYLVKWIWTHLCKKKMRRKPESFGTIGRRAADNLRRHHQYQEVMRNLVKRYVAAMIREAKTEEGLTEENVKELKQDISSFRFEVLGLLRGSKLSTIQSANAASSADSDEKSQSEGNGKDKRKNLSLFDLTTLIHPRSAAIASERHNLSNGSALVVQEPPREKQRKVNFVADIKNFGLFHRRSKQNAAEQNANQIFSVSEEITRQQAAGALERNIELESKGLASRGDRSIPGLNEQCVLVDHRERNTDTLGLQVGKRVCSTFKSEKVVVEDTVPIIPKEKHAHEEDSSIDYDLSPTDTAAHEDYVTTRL
# [6] = biological target: Short transient receptor potential channel 4 (Mus musculus) (UniProt Q9QUQ5); assay: inhibitors of mouse TRPC4 channel, confirmation, cell-based, second round, Fluo4, HEK293 TRPC4beta/mu-opioid, 1 µM (AID 2637;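 active = calcium signal ratio cut to more than 3 SD under the fully stimulated control mean yet still positive, in both repeats and the primary screen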); conditions: Fluo4 calcium flux, DAMGO, at 1 µM; hits give high values
# [7] = biological target: Short transient receptor potential channel 4 (Mus musculus) (UniProt Q9QUQ5); assay: mouse TRPC4 channel activators, dose response, cell-based, HEK293 TRPC4/mu-opioid, Fluo-4 calcium (AID 434937;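 active = primary screen activator hit with a dose response curve and TRPC4 channel activation at any tested dose; inactive = no activation, no dose response, or not a primary hit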)
# [8] = biological target: Short transient receptor potential channel 4 (Mus musculus) (UniProt Q9QUQ5); assay: TRPC4 positive allosteric modulators, dose response, cell-based, HEK293 TRPC4/mu-opioid, Fluo-4 calcium, EC20 DAMGO (AID 434941;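 active = earlier screen potentiator hit that boosts the TRPC4 ion channel at some dose, with a dose response; inactive = no potentiation, no dose response, or not a prior hit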;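 note: calcium entry triggered by an EC20 dose of DAMGO at the co-expressed mu-opioid receptor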)
# [9] = biological target: Short transient receptor potential channel 4 (Mus musculus) (UniProt Q9QUQ5); assay: mouse TRPC4 channel inhibitors, dose response, cell-based, HEK293 TRPC4/mu-opioid, Fluo-4 calcium (AID 434942)
# [10] = biological target: Short transient receptor potential channel 6 (Mus musculus) (UniProt Q61143); assay: inhibition of mouse TRPC6 channel, confirmation, selectivity assay for TRPC4 inhibitor project, cell-based, HEK293, membrane potential dye, duplicate (AID 434948;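 active = active in primary screen and both duplicates, each dropping signal beyond three positive-control SD with fluorescence still positive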); conditions: HEK293 TRPC6, membrane potential dye fluorescence, at 10 µM, stimulated with maximal-effect acetylcholine; hits give high values
# Chain of Short transient receptor potential channel 6 (Mus musculus) (Q61143 whole entry, looked up): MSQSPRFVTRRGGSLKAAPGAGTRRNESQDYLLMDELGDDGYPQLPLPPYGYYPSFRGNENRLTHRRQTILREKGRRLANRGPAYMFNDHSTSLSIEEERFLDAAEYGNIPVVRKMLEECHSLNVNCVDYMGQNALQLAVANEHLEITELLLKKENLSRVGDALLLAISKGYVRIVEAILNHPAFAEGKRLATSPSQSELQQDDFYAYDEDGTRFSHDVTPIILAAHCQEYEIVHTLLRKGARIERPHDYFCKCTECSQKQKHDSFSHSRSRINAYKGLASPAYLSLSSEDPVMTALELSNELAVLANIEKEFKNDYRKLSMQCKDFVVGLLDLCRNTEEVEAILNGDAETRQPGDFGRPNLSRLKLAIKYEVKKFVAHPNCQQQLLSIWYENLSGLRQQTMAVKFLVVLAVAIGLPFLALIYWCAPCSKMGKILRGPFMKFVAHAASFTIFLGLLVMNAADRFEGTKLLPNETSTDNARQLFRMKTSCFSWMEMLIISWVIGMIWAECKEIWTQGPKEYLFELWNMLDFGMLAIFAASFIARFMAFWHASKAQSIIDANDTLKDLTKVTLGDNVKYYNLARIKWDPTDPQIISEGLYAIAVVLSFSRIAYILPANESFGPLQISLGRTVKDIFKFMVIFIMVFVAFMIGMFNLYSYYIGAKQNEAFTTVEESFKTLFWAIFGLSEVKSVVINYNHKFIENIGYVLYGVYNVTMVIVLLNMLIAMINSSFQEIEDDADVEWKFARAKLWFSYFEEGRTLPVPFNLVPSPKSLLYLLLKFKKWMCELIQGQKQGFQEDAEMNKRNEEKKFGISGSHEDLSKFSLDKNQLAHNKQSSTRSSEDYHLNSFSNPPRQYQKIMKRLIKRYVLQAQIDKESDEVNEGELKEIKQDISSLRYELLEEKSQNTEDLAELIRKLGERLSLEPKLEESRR
# [11] = biological target: Short transient receptor potential channel 6 (Mus musculus) (UniProt Q61143); assay: activation of mouse TRPC6 channel, confirmation, selectivity assay for TRPC4 activator project, cell-based, HEK293, membrane potential dye, duplicate (AID 434950;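 active = membrane potential signal rise above negative control mean plus 3 SD in both duplicates, also active in the earlier TRPC4 screen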); conditions: HEK293 TRPC6, membrane potential fluorescence, at 10 µM; hits give high values
# [12] = biological target: Short transient receptor potential channel 6 (Mus musculus) (UniProt Q61143); assay: TRPC6 potentiation by TRPC4 potentiator hits, confirmation, selectivity assay for TRPC4 potentiator project, HEK293 cells, membrane potential dye, duplicate (AID 434952;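 active = compound raising the membrane signal above positive-control mean plus 3 SD in both repeats, and a primary screen hit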); conditions: HEK293 TRPC6, membrane potential dye fluorescence, at 10 µM, maximal acetylcholine added after compound; hits give high values
# [13] = biological target: Short transient receptor potential channel 4 (Mus musculus) (UniProt Q9QUQ5); assay: calcium flux activators in TRPC4/5HT1a cells, counter-screen for TRPC4 activator project, cell-based, second counter screen, HEK293 TRPC4/5HT1a, Fluo-4 (AID 434977;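 active = calcium signal rise above buffer-control mean plus 5 SD in both duplicates, and also a hit in the primary screen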); conditions: Fluo-4 calcium flux, at 10 µM; hits give high values
# [14] = calcium flux inhibitors in TRPC4/5HT1a cells, confirmation, counter-screen for TRPC4 inhibitor project, cell-based, second counter screen, HEK293 TRPC4/5HT1a, Fluo-4 (AID 434978;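 active = primary screen active whose calcium signal fell more than 3 SD beyond the full-serotonin control mean in both duplicate plates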;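 note: serotonin given first at submaximal then at maximal dose after compound preincubation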); conditions: Fluo-4 calcium flux, at 10 µM, serotonin added to trigger calcium flux; hits give high values
# [15] = test system: TRPC4 (mouse), co-expressed with 5HT1a in HEK293; assay: calcium flux potentiators in TRPC4/5HT1a cells, confirmation, counter-screen for TRPC4 potentiator project, cell-based, second counter screen, HEK293 TRPC4/5HT1a, Fluo-4 (AID 434979;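 active = signal rise over 3 SD above mean of control wells given weak agonist, in both repeats and first screen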); conditions: Fluo-4 calcium flux, at 10 µM, serotonin added at its EC20 dose; hits give high values
# [16] = calcium flux activation in mu-opioid HEK293 cells, confirmation, counter-screen for TRPC4 activator project, cell-based, HEK293 mu-opioid receptor line (AID 449723;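 active = hit in primary screen, with calcium signal over 5 SD above buffer well mean in both duplicates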;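 note: counter screen cells carry the mu-opioid receptor alone and lack TRPC4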); conditions: Fluo-4 calcium fluorescence, at 10 µM; hits give high values
# [17] = calcium flux enhancement in mu-opioid HEK293 cells, confirmation, counter-screen for TRPC4 allosteric potentiator project, cell-based, HEK293 mu-opioid receptor line (AID 449724;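 active = calcium signal rise more than 3 SD above the low-dose agonist control mean, in both duplicate plates and the primary screen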); conditions: Fluo-4 calcium flux, at 10 µM, compound added before EC20 DAMGO stimulus; hits give high values
smiles,measurement,setting,value
O=[N+]([O-])c1cccc(CSc2nnc(Cc3ccccc3)n2-c2ccc(F)cc2)c1,outcome,[1],inactive
same,outcome,[2],inactive
same,outcome,[3],inactive
same,outcome,[4],inactive
same,outcome,[5],inactive
same,outcome,[6],inactive
same,outcome,[7],inactive
same,outcome,[8],inactive
same,outcome,[9],inactive
same,outcome,[10],inactive
same,outcome,[11],inactive
same,outcome,[12],inactive
same,outcome,[13],inactive
same,outcome,[14],inactive
same,outcome,[15],inactive
same,outcome,[16],inactive
same,outcome,[17],inactive
CCOc1ccc2nc(NCCNC(=O)C3CC3)c(C)cc2c1,outcome,[1],inactive
same,outcome,[2],inactive
same,outcome,[3],inactive
same,outcome,[4],inactive
same,outcome,[5],inactive
same,outcome,[6],inactive
same,outcome,[7],inactive
same,outcome,[8],inactive
same,outcome,[9],inactive
same,outcome,[10],inactive
same,outcome,[11],inactive
same,outcome,[12],inactive
same,outcome,[13],inactive
same,outcome,[14],inactive
same,outcome,[15],inactive
same,outcome,[16],inactive
same,outcome,[17],inactive
CN(C)S(=O)(=O)c1ccc(Cl)c(C(=O)NC2CCN(Cc3ccccc3)C2)c1 (stereo unspecified),outcome,[1],inactive
same,outcome,[2],inactive
same,outcome,[3],inactive
same,outcome,[4],inactive
same,outcome,[5],inactive
same,outcome,[6],inactive
same,outcome,[7],inactive
same,outcome,[8],inactive
same,outcome,[9],inactive
same,outcome,[10],inactive
same,outcome,[11],inactive
same,outcome,[12],inactive
same,outcome,[13],inactive
same,outcome,[14],inactive
same,potentiation,[15],15.3% (active)
same,outcome,[16],inactive
same,outcome,[17],inactive
Cc1cc(Cl)cc(Cl)c1OCCCCN(C)C,outcome,[1],inactive
same,outcome,[2],inactive
same,potentiation,[3],22% (active)
same,potentiation,[4],18% (active)
same,outcome,[5],inactive
same,outcome,[6],inactive
same,outcome,[7],inactive
same,outcome,[8],inactive
same,outcome,[9],inactive
same,outcome,[10],inactive
same,outcome,[11],inactive
same,outcome,[12],inactive
same,outcome,[13],inactive
same,outcome,[14],inactive
same,potentiation,[15],23.9% (active)
same,outcome,[16],inactive
same,outcome,[17],inactive
CCOC(=O)C1(CC2CC2)CCN(Cc2cn[nH]c2-c2cccc(F)c2)CC1,outcome,[1],inactive
same,outcome,[2],inactive
same,outcome,[3],inactive
same,outcome,[4],inactive
same,outcome,[5],inactive
same,outcome,[6],inactive
same,outcome,[7],inactive
same,outcome,[8],inactive
same,outcome,[9],inactive
same,outcome,[10],inactive
same,outcome,[11],inactive
same,outcome,[12],inactive
same,outcome,[13],inactive
same,outcome,[14],inactive
same,outcome,[15],inactive
same,outcome,[16],inactive
same,outcome,[17],inactive
Cc1[nH]n2c(=O)c3c(nc2c1-c1ccccc1)CCC3,outcome,[1],inactive
same,outcome,[2],inactive
same,outcome,[3],inactive
same,outcome,[4],inactive
same,inhibition,[5],76% (active)
same,outcome,[6],inactive
same,outcome,[7],inactive
same,outcome,[8],inactive
same,outcome,[9],inactive
same,outcome,[10],inactive
same,outcome,[11],inactive
same,outcome,[12],inactive
same,outcome,[13],inactive
same,outcome,[14],inactive
same,outcome,[15],inactive
same,outcome,[16],inactive
same,outcome,[17],inactive
CCN(CC)c1ccc(CNc2nc3ccccc3n2CCN2CCCCC2)cc1,activation,[1],109% (active)
same,outcome,[2],inactive
same,outcome,[3],inactive
same,outcome,[4],inactive
same,outcome,[5],inactive
same,outcome,[6],inactive
same,outcome,[7],inactive
same,outcome,[8],inactive
same,outcome,[9],inactive
same,outcome,[10],inactive
same,outcome,[11],inactive
same,outcome,[12],inactive
same,outcome,[13],inactive
same,outcome,[14],inactive
same,outcome,[15],inactive
same,outcome,[16],inactive
same,outcome,[17],inactive
O=S(=O)(c1ccc(Oc2ccc(Br)cc2)cc1)N1CCOCC1,outcome,[1],inactive
same,outcome,[2],inactive
same,outcome,[3],inactive
same,outcome,[4],inactive
same,outcome,[5],inactive
same,outcome,[6],inactive
same,outcome,[7],inactive
same,outcome,[8],inactive
same,outcome,[9],inactive
same,outcome,[10],inactive
same,outcome,[11],inactive
same,outcome,[12],inactive
same,outcome,[13],inactive
same,outcome,[14],inactive
same,outcome,[15],inactive
same,outcome,[16],inactive
same,outcome,[17],inactive
